Source: PubChem BioAssay
Shown are actives, neighbours in structure and some others; about 2% of the full set was active somewhere.
NadD block: inhibitors of S. aureus NadD, primary screen, biochemical, colorimetric, uHTS; purified NadD enzyme, colorimetric absorbance read-out; inhibition, % at 20 µM; 360,000 tested, 0.78% active; Nicotinate-nucleotide adenylyltransferase NadD (Staphylococcus aureus N315); in the data active = inhibition above about 26%
Neddylation inh: inhibitors of cullin neddylation, primary screen, biochemical, TR-FRET, uHTS, NAE and Ubc12 | 360,000 tested, 0.58% active | inhibition, % at 25 µM | NEDD8-conjugating enzyme Ubc12 (Homo sapiens) + NEDD8-activating enzyme E1 regulatory …; in the data active = inhibition above about 36%
sPLA2-III inh: human group III sPLA2 inhibitors, primary screen, biochemical, QFRET, BODIPY PC-A2 liposome substrate; Group 3 secretory phospholipase A2 (Homo sapiens), Q9NZ20; AID 743126, 2013; 370,000 tested, 0.56% active; inhibition, % at 12.2 µM; QFRET BODIPY PC-A2 liposome hydrolysis, fluorescence;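 active = inhibition above mean plus 3 SD of compounds lying within the high and low control bounds, cut at about 19% in these data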
DAGLB inh: DAGLB lipase inhibitors, primary screen, biochemical, fluorescence, HTS | 340,000 tested, 0.059% active | Diacylglycerol lipase-beta (Homo sapiens), Q8NCG7 | inhibition, % at 5.17 µM | HEK293T DAGLB membrane lysate, EnzChek fluorogenic substrate; in the data active = inhibition above about 34%
Target sequence (Q8NCG7 whole entry, looked up): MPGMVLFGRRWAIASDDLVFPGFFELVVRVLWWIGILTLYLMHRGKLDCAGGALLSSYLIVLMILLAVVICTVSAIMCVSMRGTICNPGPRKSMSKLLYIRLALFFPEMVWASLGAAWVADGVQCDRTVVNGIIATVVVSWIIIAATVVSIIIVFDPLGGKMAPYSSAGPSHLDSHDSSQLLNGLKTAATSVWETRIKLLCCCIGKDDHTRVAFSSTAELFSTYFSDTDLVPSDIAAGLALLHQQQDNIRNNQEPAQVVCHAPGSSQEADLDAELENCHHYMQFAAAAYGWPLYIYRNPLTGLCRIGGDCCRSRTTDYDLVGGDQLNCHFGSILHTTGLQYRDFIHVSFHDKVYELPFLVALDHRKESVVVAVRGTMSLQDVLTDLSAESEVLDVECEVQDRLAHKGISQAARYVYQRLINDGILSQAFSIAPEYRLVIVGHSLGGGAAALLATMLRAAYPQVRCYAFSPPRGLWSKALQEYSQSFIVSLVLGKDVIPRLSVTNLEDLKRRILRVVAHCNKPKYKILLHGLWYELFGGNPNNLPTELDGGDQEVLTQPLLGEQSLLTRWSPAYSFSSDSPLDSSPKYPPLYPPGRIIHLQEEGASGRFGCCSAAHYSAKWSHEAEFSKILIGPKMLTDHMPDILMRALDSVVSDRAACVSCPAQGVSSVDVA
ARNT-TACC3 inh: disruptors of ARNT/TACC3 protein interaction, primary screen, biochemical, AlphaScreen, single concentration; Transforming acidic coiled-coil-containing protein 3 (Homo sapiens), Q9Y6A5; AlphaScreen His-ARNT PAS-B/GST-TACC3 binding, luminescence; TACC3 fragment carries E629A point mutation; inhibition, % at 9.99 µM; 390,000 tested, 0.66% active;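 active = mean inhibition of replicates at least 50% and at least half of replicates each reaching 50%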
sPLA2 confirm: human group III sPLA2 inhibitors, confirmation, biochemical, QFRET, triplicate | inhibition, % at 12.2 µM | 2,000 tested, 34% active | recombinant hGIII-sPLA2, BODIPY PC-A2 QFRET fluorescence | shares compounds with sPLA2-III inh;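 active = mean inhibition across triplicates above the hit cutoff set in the earlier primary screen, cut at about 19% in these data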
535nm interf: 535nm fluorescence optical interference, confirmation, artefact control for HGIII-sPLA2 inhibitor project, biochemical, QFRET; inhibition, % at 12.2 µM; AID 743282, 2014; BODIPY FL product fluorescence interference; shares compounds with sPLA2-III inh; 2,000 tested, 8.5% active;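 active = average inhibition above the solvent-only control mean plus 3 SD, cut at about 6% in these data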
BODIPY interf DR: 535nm fluorescence optical interference, dose response, artefact control for HGIII-sPLA2 inhibitor project, biochemical, QFRET; AID 743455, 2014; BODIPY FL product fluorescence interference, cell-free; shares compounds with sPLA2-III inh; 240 tested, under 10 active; IC50, µM;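 active = IC50 at or below 10 µM; inactive = IC50 above 10 µM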
Each line names hits and unclear results; the compound was inactive in the other large screens (follow-up assays come after a bar, where shown); ! = a repeat was not active.

CN(C)C(=O)C[C@@H]1CC[C@H]2[C@@H](COC[C@H](O)CN2C(=O)C2CCCC2)O1	none (no result: NadD block, Neddylation inh, sPLA2-III inh, DAGLB inh)
O=C(N/N=C/c1ccc2c(c1)OCO2)c1ccc(Br)o1	sPLA2-III inh 19 (no result: ARNT-TACC3 inh) | sPLA2 confirm inactive | 535nm interf inactive
CC(=O)Nc1ccc(NC(=S)NC(=O)c2ccc([N+](=O)[O-])cc2)cc1	sPLA2-III inh 24 | sPLA2 confirm inactive | 535nm interf inactive
Cc1ccc(NC(=O)c2ccc(Cl)c(NC(=O)c3cccs3)c2)cc1	none
CCCn1c(=S)[nH]c2cc(C(=O)N3CCN(C4CCCCC4)CC3)ccc2c1=O	sPLA2-III inh 20 | sPLA2 confirm inactive | 535nm interf inactive
Cc1cc(C)[n+]2n1C(=O)C(c1ccccc1)=C2[O-]	sPLA2-III inh 21! | sPLA2 confirm inactive | 535nm interf inactive
FC(F)(F)c1cccc(N2CCN(C3CC4CCC3C4)CC2)c1 (configuration not stated)	sPLA2-III inh 20.2 | sPLA2 confirm inactive | 535nm interf inactive
Cc1ccc(S(=O)(=O)N2CCOCC2)cc1-c1n[nH]c(=S)n1-c1ccccc1	sPLA2-III inh 23 | sPLA2 confirm inactive | 535nm interf inactive
O=C(CN(C(=O)c1ccc(Cl)cc1)C1CCCCC1)Nc1ccc(Cl)c([N+](=O)[O-])c1	sPLA2-III inh 20 | sPLA2 confirm inactive | 535nm interf inactive
Cc1ccc(-c2ccc3c(c2)O[C@H](CN(C)Cc2ccccn2)[C@@H](C)CN([C@@H](C)CO)S3(=O)=O)cc1	none (no result: NadD block, Neddylation inh, sPLA2-III inh, DAGLB inh)
CC(Sc1nc2ccccc2s1)C(=O)Nc1nnc(C(C)C)s1 (configuration not stated)	none (no result: sPLA2-III inh)
C[C@@H]1CN([C@H](C)CO)C(=O)c2cc(NS(=O)(=O)c3ccccc3)ccc2O[C@@H](C)CCCCO[C@@H]1CN(C)C(=O)c1ccncc1	none (no result: NadD block, Neddylation inh, sPLA2-III inh, DAGLB inh)
O=C(CN1c2cccc3cccc(c23)S1(=O)=O)Nc1ccc(S(=O)(=O)N2CCOCC2)cc1	none
CC1CCCN(C(C(=O)NC2CCCCC2)c2cc3c(cc2[N+](=O)[O-])OCO3)C1 (configuration not stated)	sPLA2-III inh 19.7 (no result: ARNT-TACC3 inh) | sPLA2 confirm inactive | 535nm interf inactive
NNC(=S)NCc1ccc2c(c1)OCO2	sPLA2-III inh 20.0 | sPLA2 confirm inactive | 535nm interf inactive
CC(=O)c1cccc(NC(=O)Nc2ccccc2)c1	none
CCOc1ccc(/C=C2\NC(=S)NC2=O)cc1	sPLA2-III inh 24 | sPLA2 confirm 23 | 535nm interf inactive
N#C/C(=N/Nc1ccc([N+](=O)[O-])cc1)C(=N)N1CCCCC1	none
O=C(CNS(=O)(=O)c1ccccc1)OCC(=O)c1ccc([N+](=O)[O-])cc1	sPLA2-III inh 25.0 | sPLA2 confirm inactive | 535nm interf inactive
O=C(O)c1cccc2c1-c1ccc(Cl)cc1C2=O	none
O=C(CN1c2ccccc2Sc2ccccc21)N/N=C/c1ccc(Cl)cc1	none (no result: DAGLB inh)
CCOc1ccc(/C(O)=C2/C(=O)C(=O)N(CCN(CC)CC)C2c2ccco2)cc1 (configuration not stated)	none
